# Assay outcomes (PubChem)
# Pf apPOL block – Pf-apPOL inhibitors, biochemical, fluorescence; 210,000 compounds, 0.25% hits; Plasmodium falciparum apicoplast DNA polymerase (apPOL); AID 1794808, 2022; Recombinant Pf-apPOL, molecular beacon fluorescence, 1.5 h; inhibition, % at 10 µM
# mHTT CaM bind – mutant huntingtin-calmodulin interaction inhibitors – biochemical, AlphaScreen, primary screen. 190,000 compounds, 3.6% hits. AlphaScreen His-mHTT/GST-CaM binding, luminescence. inhibition, % at 15 µM;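 also: 0% = both proteins with DMSO and 100% = one protein alone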
# An asterisk follows results filed as active; / = no result given. Hits are enriched below; roughly 3.6% of the tested compounds scored in any of these assays. Rule as the data show it: active = inhibition above about 50%; inactive = the rest.
SMILES,Pf apPOL block,mHTT CaM bind
O=C(NCc1ccco1)c1nc(-c2cnccn2)no1,-1.3,-15.6
CC1=NN(c2ccc(Cl)cc2)C(=O)C1,-2.0,68.4*
Cc1ccccc1-n1nc2c(c1NC(=O)C13CC4CC(CC(C4)C1)C3)CS(=O)(=O)C2,77.5*,11.0
CC1CCCCC1NC(=O)CN1C(=O)/C(=C/c2ccccc2)Sc2ccccc21 (stereo not given),2.3,-1.0
CCC(C(=O)O)N1C(=O)C(=Cc2ccc(O)c(OC)c2)SC1=S (stereo not given),-36.5,31.7
Cc1cccc(C=C2Oc3c(ccc(O)c3CN3CCN(CCO)CC3)C2=O)c1,-19.0,5.3
COc1ccccc1C1CC(c2cccc(F)c2)=NN1C(=O)CN1CCN(C)CC1 (stereo not given),0.3,98.8*
Cc1ccnc2c1ccc1cccnc12,/,100.3*
Cc1ccc(Cl)cc1N1CCN(C(=O)C2CCCC2)C(C)C1=O (stereo not given),-1.2,4.5
CC1C(=O)N(c2ccc(Cl)cc2)CCN1C(=O)CCc1ccccc1 (stereo not given),-0.5,2.3
CCOC(=O)c1sc(N2N=C(C)/C(=C\c3cccs3)C2=O)nc1C,/,-9.0
O=C(NC(c1cccc(F)c1)c1ccc2cccnc2c1O)c1ccccc1 (stereo not given),-3.6,100.3*
CC1C(=O)N(Cc2cn(CC3CCCCC3)nn2)CCS(=O)(=O)N1Cc1ccc(-c2ccncc2)cc1 (stereo not given),10.0,40.2
CCCN(CC1CC1)c1cc2c(c3c1ccn3C)C1CCC2C1 (stereo not given),-2.3,73.9*
Cc1nc(C2CCCN(C(=O)c3ccc4c(c3)OCO4)C2)n[nH]1 (stereo not given),3.3,-1.1
Oc1ccc(C2Oc3ccccc3C3CC(c4cccs4)=NN32)cc1 (stereo not given),-6.2,51.0*
COC(=O)C1OC(O)C(O)C(O)C1O (stereo not given),96.5*,/
COc1ccccc1CN1CCN(C(=O)C2CCc3nc(N4CCCCC4)ncc3C2)CC1 (stereo not given),0.9,20.1
C[N+](C)(C)CC(O)COc1ccc(C23CC4CC(CC(C4)C2)C3)cc1 (stereo not given),-9.9,24.2
O=C1/C(=C\c2ccc(O)cc2)C(N2CCOCC2)=NN1c1ccc([N+](=O)[O-])cc1,4.2,84.0*
CC1c2cccn2CCN1C(=O)Nc1ccc(F)c(Cl)c1 (stereo not given),-2.1,4.7
O=C(c1cc(-c2ccccc2F)nc2cc(-c3ccccc3)nn12)N1CCOCC1,0.6,30.7
O=C(NCc1cccc(Cl)c1)c1ccc2nc3ccc(Cl)cc3c(=O)n2c1,-2.4,10.0
COc1ccc(C2=NC(C)(C)N(CC(=O)Nc3ccc(F)cc3)C2=O)cc1,-7.9,2.4
O=C(NC1CC2CC1CN2S(=O)(=O)c1cccc2cccnc12)c1ccccc1 (stereo not given),-4.9,10.2
SMILES,Pf apPOL block,mHTT CaM bind
O=C(Nc1nc(-c2cc3ccccc3oc2=O)cs1)c1ccc(F)cc1,-2.0,-1.0
COc1ccc(-c2n[nH]c(C)c2NC(=O)C2CCCCC2)cc1OC,2.5,7.1
Cc1c(Cl)cccc1Nc1nc(-c2ccccn2)cs1,0.6,100.0*
O=C1OCCN1C(=O)[C@H]1[C@H](c2ccc([N+](=O)[O-])cc2)C(c2ccc(F)cc2)=NN1c1ccc(Br)cc1,-5.5,65.0*
Cc1cc(F)ccc1-n1ccc(C#N)c1C(=O)NCCN(C)C,-4.1,2.3
Cc1ccc(C(=O)N2CCC(CC(=O)NCCCN(C)c3ccccc3)CC2)cc1,-4.2,50.9*
Cc1cccc(CN2Cc3cccc4c3[C@H](C=CC4)CC2=O)c1,-4.4,100.3*
Cc1ccccc1-n1nc2c(c1NC(=O)C13CC4CC(CC(C4)C1)C3)CSC2,-6.6,0.0
COc1ccc(Nc2ncc3c(n2)CCN(Cc2cc(Br)cs2)C3)cc1,-8.6,66.4*
COc1cccc(C2Nc3ccc(C(C)=O)cc3C3C=CCC32)c1OC (stereo not given),0.0,64.0*
CCOC(=O)CCCNC(=O)O[C@@H]1C[C@H]2C[C@@H]1[C@H]1CCCCN1C2,-3.4,84.7*
O=C(NCCN1CCCCC1)c1cn2cc(Cl)ccc2n1,-3.5,3.1
Cc1ccc(NC(=O)/C(C#N)=C/c2cc(C)n(-c3cccnc3)c2C)cc1C,-7.9,52.0*
Cn1cc(-c2ccncc2)cc1C(=O)NC1CCCCC1,-1.6,3.7
COc1cccc(NC2=CC(=O)CC(c3ccccc3)C2)c1 (stereo not given),-17.0,-3.3
O=C(C1CCCCC1)N1CCCC(c2ccnc(-c3ccc(F)cc3)n2)C1 (stereo not given),-3.2,23.3
Cn1ccc2c(-c3ccc(F)cc3F)cc3c(c21)C1CCC3C1 (stereo not given),-35.1,58.8*
CCc1[nH]nc(-c2ccc(F)c(F)c2)c1NC(=O)COC,-3.4,96.7*
O=C(CSc1nnnn1-c1ccccc1F)Nc1ccccc1F,5.1,-3.0
O=C(CCN1CCN(C2c3ccccc3-c3ccccc32)CC1)Nc1cccc(C(F)(F)F)c1,-0.5,69.0*
CN(C)CCNC(=O)C1CCN(Cc2cc3ccccc3n2Cc2ccccc2)CC1,4.7,100.2*
CCC(C)(Nc1ccc(N(C)C)cc1)c1nnnn1-c1c(C)cccc1C (stereo not given),1.9,55.0*
CCCn1cnnc1C1CCCN(Cc2sccc2C)C1 (stereo not given),-2.6,12.9
O=C(Nc1ccc2c(c1)OCO2)N1CCC2(CC1)Nc1cc(F)ccc1-n1cccc12,-2.8,68.2*
Cc1cccc(-c2ncc(C(=O)N3CCCC3)c(N3CCN(C)CC3)n2)c1,-3.8,3.2
SMILES,Pf apPOL block,mHTT CaM bind
O=C(CN1CCOCC1)N1N=C(c2ccc(F)cc2)CC1c1ccccc1F (stereo not given),-4.4,14.0
O=C(NCc1ccccc1)c1ccc(NC(=O)N2CC3CCCN3c3ccccc32)cc1 (stereo not given),1.9,18.9
CCOc1ccc(CNC(=O)C2CCN(c3cc(=O)n(C)c(=O)n3C)CC2)cc1OCC,-3.7,25.4
Cc1cccc(-n2c(CCCN3C(=O)c4ccccc4C3=O)nc3ccccc3c2=O)c1,-8.0,9.6
CCc1ccccc1S(=O)(=O)N1CCCN(C2CCN(CCOC)C2=O)CC1 (stereo not given),-2.1,9.9
CC(=O)c1ccc2c(c1)C1C=CCC1C(c1cc3c(cc1Br)OCO3)N2 (stereo not given),-3.3,28.0
O=c1/c(=C/c2cccc(F)c2)sc2nc(-c3cccc(Cl)c3)nn12,2.8,5.0
Cc1ccccc1C1CCCN1C(=O)NCc1ccc(F)cc1 (stereo not given),0.6,-9.5
CC1CCN(Cc2cc(Cn3ccnc3)c3cccnc3c2O)CC1,5.3,100.0*
Cc1ccccc1C(=O)Nc1c2c(nn1-c1cccc(C)c1C)CSC2,-0.3,44.0
O=c1[nH]c(-c2ccc(Br)cc2)cn1-c1ccccc1,3.1,31.0
COc1ccc(Cl)cc1C(=O)Oc1cc(C)[nH]c(=O)c1[N+](=O)[O-],-3.5,-4.6
CCOC(=O)N1CCc2nc(NC(=O)c3nc4ccccc4s3)sc2C1,0.4,35.5
Cc1c(-c2ccccc2)c(=O)oc2ccc(OC(=O)c3ccc([N+](=O)[O-])cc3)cc12,-2.5,0.0
O=C(Nc1cccc(Cl)c1)N1CCC2(CC1)Nc1ccccc1-n1cccc12,-0.9,24.1
Cc1ccnc(NC(=O)c2ccc(C(=O)Nc3cc(C)ccn3)cc2)c1,4.5,7.0
Cc1cccc(COC[C@H](Cc2ccccc2)N2CCN(C(=O)c3cc(Cl)cc(Cl)c3)CCC2=O)c1,-2.4,-0.3
CN(Cc1ccccc1)C(=O)c1cc2cn(C3CC3)cc2s1,2.2,94.8*
